Among all 53,000 sequences or so, about 3,700 (7%) were called active. This is one part of a sample in which actives are shown more often than they occur. A number with no mark means an inactive call.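 The calls were made as follows: active = gene knockdowns whose robust z-score for IL-1 alpha signal is at least 2 or at most -2, so actives lie on both sides; inactive = the rest.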

The assay in a line: Components of the Cytosolic LPS Sensing Pathway: Gene Identification via Genome-wide siRNA Screen.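 Also: robust z of the log signal after scaling to non-targeting control siRNA wells of the plate.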 As to conditions: RAW264.7 macrophages, IL-1a HTRF, actives lie on both sides, screened at 100 nM (by protocol), cells primed 5 h with Pam3CSK4 first. Put shortly: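 Read-out: IL-1a HTRF on supernatant, divided by plate negative-control median ×100, log-transformed and converted to robust z-score. Cells were RAW264.7 given 100 nM siRNA, Pam3CSK4-primed 5 hours, then LipidA-transfected 24 hour.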
In general terms: Time-resolved FRET reads energy transfer from a long-lived donor to a nearby acceptor.
On to GGCUGGUUACCUGCAUAAGTT against Sh3bp2, for which the z-score is 0.225.
For GGCAGAGCCUGGAUUUAUCTT against 2610524H06Rik, the z-score is -0.582.
As to GGAGACAGCAUUCAUUUAUTT against Wnt16, the z-score is 0.94.
Turning to CCAGAUUCGAAUAUCUAAGTT against Mrps30, the z-score is 0.935.
As for GCUCUAUGGAGACCUAAAGTT against Sdha, the z-score was -0.378.
For the sequence GGCGAAUGCGCUUCUGAUATT against BC053393, the z-score was 2.29 (active).
Regarding CCAACUCGGCUGUUUUUUATT against F11r, the z-score was 0.149.
Regarding GGUGCUAAGAAAAUCAAAGTT against Ryr2, the z-score was 3.64 (active).
In the case of GCAACAGGUUAGAAUAGACTT against Scd3, the z-score was -1.36.
For GGAGCUCUUCCAGUUGUUUTT against Khk the value was -1.51; for GGUGCUAUUUACCAAACUCTT against Btg2, 1.82; for CCAGCUUCCUCGUAAGUGATT against Hsf4, -1.71.
GCUGCAAUAGUCACUGGAGTT against H2-K1: the z-score was 0.115.
As for GCGAUGGACUCAAAAAACUTT against Ehd3, the z-score is 0.0497.
In the case of GGAGGGAAAACCACAAGACTT against Dppa4, the z-score is 0.514.
In the case of GCAGUCCUCGUCCUCAAAGTT against Btbd10, the z-score was 2.16 (active).
As for “GGGACAACCCAUCAACAAUTT against Catsper1”, the z-score is -0.614.
On to CCUUAAGACCGGAUUUUUUTT against Cyp4f14, for which the z-score was 0.64.
Take GGCAGAACACAGUUCGAUCTT against Tbcb: the z-score is 0.165.
GGCCAUAUUAAGUAUGGAGTT against Fam118a: the z-score is -0.34.
Consider GCUGGAAAUGACACUGCCUTT against C1qtnf7, for which the z-score is 1.45.
As for GCUGGUUUCAUCCGCCAUATT against Dvl3, the z-score is 1.18.
Turning to GGAUCUGAAGGUGAUGUCATT against H2-Q10, the z-score is -2.72 (active).
Turning to CCGACAUUUUCGUCACCAGTT against Gabra1, the z-score is -1.
On to GUCGCAUCUCCAAAAAUGGTT against Olfr340, for which the z-score is -1.46.
Turning to GCCGUUUUAUGUGGCAGAATT against Slc35d3, the z-score was 0.141.
In the case of “GCCAUGUGCACUGAAUAUATT against Gfral”, the z-score was -1.87.
The same measure for GGCAAUUUUCAGAGAAGUUTT against Fosb: -2.08 (active).
For CCACAGGUUACAACAUAAATT against Pign, the z-score is -1.45.
In the case of GGCCAAAGAGUUCAGCCUATT against Prrx2, the z-score was -0.29.
As for CCUCCUAUUUGCUUCAUUUTT against Cytip, the z-score was -1.32.
For CCGUGGACUAUAACAACUCTT against Mgat5b the value was 1.61.
Regarding CCUUGCCAUAAGUGAUUUATT against Npffr2, the z-score was 0.876.
As for GGAACCAAGGAUGUGAAAGTT against Rab13, the z-score was -2.17 (active).
Regarding GGAGCUUCCACAACUCAUATT against Esd, the z-score is -0.456.
With CCUCUUCAACAAACAAGCATT against Zscan22, the z-score was -0.379.
The same measure for GGUCAUUCUCCAAGAACUATT against Ugp2: -0.844.
With GCAACAACGAGUCAUGGCUTT against Plcd1, the z-score is -0.502.
Regarding GGAUCACGUUUCAAACAUCTT against Mtmr12, the z-score is 0.296.
Turning to GGAUUCUAUGACAAAGACATT against Ddx3x, the z-score is 1.84.
On to CGGUAGAGUCAGCAUUUGATT against Sez6, for which the z-score is -0.231.
For CCCUCUCUGGGACUACAUATT against Zfp395, the z-score was 0.00687.
For GGCUUUGGAAUGAGAGCUUTT against Dynlrb1 the value was -2.07 (active); for GGAAGAGUGUUUAAACUAUTT against Kbtbd8, -0.591; for GAAGUGAUGCUGCUAGUAGTT against A030005L19Rik, -2.
For the sequence GGGAUUUUCAAAGUGAGAATT against Pmaip1, the z-score was -0.502.
Consider GGAAAAAUUUAGACAGCACTT against Csrp2, for which the z-score is 0.132.
On to GGAUAUGAAACACCAGAUCTT against Naip2, for which the z-score was -1.89.
Turning to GGUUCUUUUUACUCAGUGGTT against Ankhd1, the z-score was -2.53 (active).
For GCAGUUCACGCAGUGGAAGTT against Fam25c the value was 1.3; for GGAAUUGAGGUGAUGGAUATT against Sfxn4, -0.144.
In the case of GGACAAGACCAGCAAAUACTT against Six6, the z-score was -1.58.
For GGUGCUUCUCUAAGAUAAUTT against Ddias, the z-score was 0.776.
For GGGUGAGUGUCGGAACUUUTT against Sema6b the value was -0.157; for GGAGAAAGUCAAGACCCUCTT against Jund, 0.473; for GGAGAAUUUAGAGCUACCATT against Atg10, -1.56.
The same measure for GCAGAUCGUGCGGAUCUUGTT against Bcdin3d: 2.1 (active); for GCCCACCUAAACCAACAGUTT against Dap: 0.989.
GGAAUAUCCCAACAUCUGUTT against Upp1: the z-score is -0.899.
On to GGAGGAGAACAGCAAUCUUTT against Speer4d, for which the z-score was -2.38 (active).
With GGUGAUCAACAAUGGCAAUTT against Clec4a3, the z-score is 1.26.
Turning to GGAUGAGGAUGGCUAUAAGTT against Zc3h10, the z-score was 0.585.
Consider GAGCUGUGAAUGCCUGUGGTT against Lyz2, for which the z-score is -2.33 (active).
As for GCGAUGCUGGCAAGUAUGUTT against Robo1, the z-score is 0.45.
GGACCAGAUUGCUAAUGAGTT against Fam13a: the z-score is -0.0932.
The same measure for GGACAAUGAACUGAUUACCTT against Ap1s2: 0.992; for CCCACAGAACCACACAUUCTT against H2-DMa: 3.11 (active); for CCGCUGCAUAGCAUGUACATT against Dusp23: 0.901.
Regarding GCAGUGUAUUGGUAAUCAATT against Olfr630, the z-score was 1.44.
In the case of GGCAGAGACCUCAAAACCATT against Selplg, the z-score was -2.33 (active).
For the sequence GGACAUCAAUUCAACAGUUTT against Lifr, the z-score is -0.361.
For GGAUGACCAAGAAUGGGAATT against Dap the value was 0.341; for GGAGAUCCUCAAGGAGCAGTT against Park7, 2.02 (active); for GGAGUUUGUCUUCUCUUUCTT against Foxf1, 0.0377.
Regarding GCCUUGUGACAGCAUUAGUTT against Slc6a13, the z-score is -0.0361.
For GCUGAUCCAACUGGAAUCUTT against Cep164 the value was 0.61.
As to GGUGCUUGUGGGUAACAAGTT against Rab33a, the z-score is 1.94.
As for CCAGUACAGAUGUGUUAAATT against N4bp2l2, the z-score is 1.68.
The same measure for GGCGACAUGAAAGAAGGCATT against Klk6: 2.61 (active); for GGAAAGUGUUGUCAAAAGATT against Olfr125: -0.386; for GGUGCAAACAGACACCAGATT against Dct: -0.982.
Regarding GGAAUGUUACCCUUCAACUTT against Slc25a13, the z-score is -0.0366.
CCCUUUCAACCAUUAAGCUTT against Kcns2: the z-score is 0.243.
For GCAUCCUGAGCAGUGAUAUTT against Taar7b the value was -1.75; for GGGACCAGAACAAAUACAATT against Klc3, 4.06 (active); for GGAAAUAUGAUAGAAUGCCTT against Pramel32, 0.17.
For the sequence GGCAACUGUUUCUGCUCCGTT against Ap4e1, the z-score is -0.746.
For GGCCUUGGUGAAAAUGCAGTT against Plaat1, the z-score was -2.07 (active).
As to GGUGAUGGCUGUUCCUUUCTT against Zdhhc2, the z-score is 0.533.
Turning to GCCGAUUCUUCAAUGUGCGTT against Ribc1, the z-score is -0.242.
For GGUAAUUGAGUUUGACGAUTT against Ptprf, the z-score was 0.585.
Consider GGUUCAGAAUUUAACCUUATT against Phc3, for which the z-score was 3 (active).
Regarding GGUCAGAGAAAUGAUGUCUTT against Osbpl11, the z-score was -1.77.
For GGAUCUGAAGGAAUACUUUTT against Lmf1, the z-score is 1.69.
For CCUACAGUACUUCAAGCGGTT against Hip1, the z-score was -1.37.
For the sequence GGAACCAUCUUCAACCAACTT against Eme1, the z-score was -1.44.
With GCUACUGCACAAAGUUACGTT against Ankrd36, the z-score was -0.0351.
For GGAUACAUUAAUUGUUUGGTT against Ppp4r3b the value was 2.55 (active); for GGAUUUGGAGCAGGUGGAUTT against Avpr1b, -0.97; for CCCUAGUGCAGUGAUAACUTT against 1700016D06Rik, 0.938.
Turning to GGCUGGCUUUGAACUCAAUTT against Zfp36, the z-score was -1.28.
With GGCCAAGUGAUAGAGUUCATT against Crygd, the z-score was 1.22.
Regarding GAGAAACUAUGGCUGAAAATT against Klk1, the z-score was 0.439.
Take CCCUAACAUUGAGAUGAUUTT against Peg10: the z-score is -0.369.
Take CCCAAAUCCUACGAAGCCUTT against Tanc1: the z-score is -1.9.
The same measure for GGAAUAUGUUUAGCAUCUGTT against Mfsd5: -0.437.
The same measure for GGACUUUGUGAAGGACUCUTT against Gatd1: -2.56 (active); for GGUUGAUUCCAACGACAUCTT against Tinagl1: -0.173.

The record behind these values is PubChem BioAssay AID1508600 (Functional Genomics Laboratory (NCATS/FGL), 2020).
